# Screens: PubChem BioAssay, several laboratories
# An excerpt weighted towards active compounds, which were near 1.6% of everything screened.
# PfHsp40 rescue: rescue of PfHsp40-mediated yeast toxicity | S. cerevisiae expressing PfHsp40, growth rescue, ATP luminescence | growth rescue, % at 12.5 µM | 340,000 tested, 0.68% active; in the data active means growth rescue above about 28%, passing the limit was not always enough;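 further: yeast W303a lacking pdr1 and pdr3 grown in galactose medium; growth measured after three days at 30 °C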
# ugtP null kill: kills S. aureus RN4220 lacking UgtP; S. aureus RN4220 ugtP deletion, OD600 growth, 16 h; growth inhibition, % (test concentration not listed); 330,000 tested, 0.54% active; in the data active means growth inhibition above about 68%;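 further: plate controls were untreated wells for no effect and antibiotic for full effect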
# RN4220 kill: kills Staphylococcus aureus RN4220; AID 1259311; inhibition, % (concentration not given with the values); S. aureus RN4220 growth, OD600, 16 h; 330,000 tested, 0.33% active; in the data active means inhibition above about 85%;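 further: plate controls were untreated cells for no effect and reference antibiotic for full effect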
# BJeLR viability: kills HRASV12-expressing BJeLR cells | BJeLR (HRASV12) viability, CellTiter-Glo ATP luminescence, 48 h | inhibition, % (test concentration not listed) | 300,000 tested, 0.17% active; in the data active means inhibition above about 50%
# CCHF vOTU inh-1: blocks the CCHF virus ovarian tumor domain protease; inhibition, % at 11.5 µM; 370,000 tested, 0.55% active; CCHFV vOTU protease, Pep-AMC fluorescence; further: 0% = vehicle wells with enzyme and 100% = no enzyme wells
# CCHF vOTU inh-2: confirmation of CCHF virus vOTU protease inhibitors. shares compounds with CCHF vOTU inh-1. Recombinant CCHFV vOTU, Pep-AMC fluorescence. inhibition, % at 11.5 µM. 1,900 tested, 17% active
# An asterisk follows results filed as active; ? = inconclusive; . = no result given. Unless noted, no stated cut-off is given here; in the data, active means inhibition above about 30%; inactive means the rest.
SMILES,PfHsp40 rescue,ugtP null kill,RN4220 kill,BJeLR viability,CCHF vOTU inh-1,CCHF vOTU inh-2
O=C(NC1CCCCC1)C(O)C(O)C(=O)NC1CCCCC1 (stereo not drawn),.,-1,4,.,.,.
O=C1C(Nc2cccc(O)c2)=C(N2CCCCC2)C(=O)c2ccccc21,1,-8,9,2,89*,92*
COc1ccc(N=NC2=C(O)CC(C)(C)CC2=O)cc1,0,18,6,-2,32*,4
CC1=C(C(=O)N(C)C)CC(CC(=O)NCc2cccc3ccccc23)C(=O)N1CCCN1CCCC1=O (stereo not drawn),.,.,.,.,36*,-22
O=C1SCCN1N=Cc1ccc([N+](=O)[O-])o1,2,65,32,.,32*,-1
O=S(=O)(O)c1cc(Cl)cc(N=Nc2ccc(O)cc2O)c1O,58*,.,.,.,31*,8
COc1ccc(C=NOCC(=O)Nc2nc3ccccc3s2)cc1OC,.,5,6,.,.,.
Cc1ccc(S(=O)(=O)N(C)S(=O)(=O)c2ccc(C)cc2)cc1,7,8,3,3,-27,.
NC1=NC[C@H](Cc2ccc(O)cc2)N1CCc1cc(C(F)(F)F)cc(C(F)(F)F)c1,0,.,.,23,26,.
COc1ccc(S(=O)(=O)n2nc(OC(=O)c3ccc(C)cc3)cc2N)cc1,-1,1,0,-5,35*,-7
CCC1(CC)C(=O)C2=C3C(CC(C(=O)OC)=CC(C(=O)OC)C31)C1C(=O)NC(=O)C1C2C (stereo not drawn),.,0,9,.,.,.
COC(=O)C1CCC(C)C(c2ccc(C)cc2)N1C(=O)c1ccc(C=NOCCC2C=CC(OC(C)=O)C(COC(C)=O)O2)cc1 (stereo not drawn),.,4,10,.,.,.
COC(=O)[C@]12CCCCC=C1N(Cc1ccc(Cl)cc1Cl)C(=O)[C@H](CC(=O)NCCCCc1ccccc1)C2,.,.,.,.,33*,-14
O=C1C=CC(=O)c2c(O)c(N3CCN(CCOCCO)CC3)c(Br)c(O)c21,0,.,.,.,111*,104*
Cc1ccc(C2C(=C(O)c3ccc(Cl)cc3)C(=O)C(=O)N2CC2CCCO2)o1 (stereo not drawn),.,-8,8,.,.,.
O=C(Nc1cccc2ccccc12)C1CCN(C(=O)NCc2ccccc2)CC1,1,2,1,-6,35*,4
CCCCNC(=O)C1(C)CCN1C(=O)Cc1cccc2ccccc12 (stereo not drawn),.,.,.,.,47*,-23
Cc1ccc(Cl)cc1-c1cc(C(=O)NCc2cc(C(F)(F)F)cc(C(F)(F)F)c2)[nH]n1,.,.,.,.,33*,-19
C=CCOC(=O)c1cc(-c2ccc(/C=C3\C(=O)NC(=O)C(C#N)=C3C)o2)ccc1Cl,?,13,12,.,33*,28
CO[C@@]12[C@H](COC(N)=O)C3=C(C(=O)C(C)=C(N)C3=O)N1C[C@@H]1N[C@@H]12,-2,.,.,.,-5,.
Cc1cc(C)nc(OC(=O)c2c(Cl)cc(Cl)cc2Cl)n1,0,-1,-1,-10,-1,.
CC1=NN(c2ccc(C(=O)O)cc2)C(=O)/C1=C\c1ccc(OC(=O)c2cccs2)cc1,2,13,12,.,55*,7
CC(=O)NCC(=O)OC(C)C(=O)Nc1ccc(C(C)=O)cc1 (stereo not drawn),1,9,5,-6,38*,-20
CCCn1c(=O)c(C(=O)Nc2ncccc2O)c(O)c2ccccc21,-1,4,5,-2,-6,.
CC(C)N1CC2(CC(c3ccccc3F)=NO2)CN1C(=O)c1ccc(C(C)(C)C)cc1 (stereo not drawn),.,.,.,.,35*,-4
SMILES,PfHsp40 rescue,ugtP null kill,RN4220 kill,BJeLR viability,CCHF vOTU inh-1,CCHF vOTU inh-2
O=c1[nH]c2cc3ccccc3cc2nc1-c1nnnn1C1CCCC1,.,.,.,.,30*,11
C/C(=N\NC(=O)COc1ccc([N+](=O)[O-])cc1)c1ccco1,1,.,.,.,2,.
O=[N+]([O-])c1cc(Cl)cc(/C=N/NC(=S)Nc2ccc(S(=O)(=O)N3CCOCC3)cc2)c1O,449*,.,.,-7,39*,3
O=C1Cc2ccccc2C(=O)N1Cc1cccc(Cl)c1,-2,6,7,4,64*,54*
CN(C)C(CNC(=O)c1ccc(NS(=O)(=O)c2ccc3[nH]c(=O)[nH]c3c2)cc1)c1ccccc1 (stereo not drawn),0,.,.,-12,31*,-16
CCCCCCCCNS(=O)(=O)CCNCc1ccc(OC)cc1,0,.,.,.,32*,6
C=CCN1C(=O)C(=C2Sc3ccccc3N2C)SC1=Nc1c(C)n[nH]c1C,.,-5,-3,.,.,.
O=C(O)COc1ccccc1C=NNC(=O)c1cc2ccccc2cc1O,.,-12,-4,.,.,.
CCCCC[C@@H](C)N1C[C@H](COCc2ccccc2)Oc2cc(N3CC[C@@H](N(C)C)C3)ccc2S1(=O)=O,.,.,.,.,15,.
CN1CCS/C1=C\C=C1/SC(=S)N(CC(=O)O)C1=O,2,10,7,2,30*,13
O=C(CSc1ccc(Br)c2cccc(Cl)c12)Nc1ccc(S(=O)(=O)Nc2nccs2)cc1,3,-16,-3,2,36*,13
O=C(O)Cn1cc(/C=N/NC(=O)c2cc3cc(Br)ccc3o2)c2ccccc21,1,.,.,5,31*,-1
COc1ccc(C(=O)CNc2cccc(F)c2)cc1,0,3,2,1,5,.
COc1ccccc1CCn1cnc(-c2ccccc2F)c1CC(C)C,.,.,.,.,45*,2
NC(=O)/C(N=Nc1ccccc1)=N/Nc1ccccc1,-1,.,.,-4,20,.
O=C(O)c1cc([N+](=O)[O-])ccc1N1CCCCC1,-1,9,3,17,5,.
CC1(C)OC(CC(=O)O)[C@]23COC(C(=O)[C@]4(C)C2CC[C@@]2(C)C(c5ccoc5)OC(=O)C5O[C@]524)C13 (stereo partly drawn),.,6,9,.,.,.
COc1ccc(C=NNC(=O)c2ccc(COc3cccc4cccnc34)cc2)cc1OC,.,10,5,.,.,.
COc1ccccc1C(=O)NC(=S)Nc1ccccc1N1CCCC1,-1,.,.,-1,41*,11
C(=N\N1CCOCC1)/c1cccs1,0,.,.,-7,-4,.
CCN(CC)c1ccc(N=Cc2c(O)n(Cc3ccco3)c(=O)[nH]c2=O)cc1,-1,2,2,2,12,.
CC(=O)Nc1cc(-c2ccccc2N(C)C)cn2c(-c3cccc(C(F)(F)F)c3)cnc12,.,.,.,.,34*,-2
CC(=NNC(=O)c1ccc(O)cc1O)c1cccnc1,.,3,3,.,.,.
O=C(NN=Cc1cccnc1)c1ccco1,.,6,2,.,.,.
CN1CCc2c(sc3c2c(=O)n(-c2ccccc2)c2nnc(SCc4ccccc4)n32)C1,0,-6,3,1,31*,-7
Oc1ccc(CN2CCCCC2)c2cccnc12,24,6,5,-3,-20,.
